Screening data from PubChem.
KB-3-1 tox: KB-3-1 parental cell cytotoxicity. 1.4% of 400,000 active. KB-3-1 viability, CellTiter-Glo ATP luminescence, 72 h. Potency, µM (top dose mostly 46.1 µM), actives largely listed as cytotoxic; note: potency is the fitted concentration of half-maximal effect; nearly all actives have a fitted effect of over 60% in size
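Cells are dispensed, compounds pinned in, plates held at 37 °C for 72 h, then CellTiter-Glo is added and luminescence read after 10 minutes. Cell line: parental KB-3-1 in phenol-red-free DMEM, 10% FBS.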
Giardia kill: kills Giardia lamblia. 0.15% of 340,000 active. Giardia lamblia trophozoite viability. activity change, % at 7.66 µM, hits read low. AID 540267; in the data active = activity change below about -80%; inconclusive = between about -30% and that limit;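 note: parasites exposed to compound for two days anaerobically before the ATP read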
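Luminescent ATP signal served as the viability read-out, measured 15-30 min after adding ATP detection reagent to trophozoites that had been incubated with compounds for 48 hrs at 37 deg C anaerobically at 100 cells/well.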
Nrf2 block: inhibitors of Nrf2 signaling; AID 504444; 2.1% of 360,000 active; A549 ARE-Fluc reporter, luciferase luminescence, 18-24 h; Potency, µM (highest dose often 46 µM), for inactives: at the top dose activity change, negative = inhibition, hits mostly inhibitors; note: potency is the fitted concentration of half-maximal effect; nearly all actives have a fitted effect of over 60% in size
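Quantitative HTS in A549 cells stably bearing an antioxidant response element-firefly luciferase construct. Inhibition of Nrf2-driven transcription was scored by luminescence after 18-24 h of compound exposure at 37 °C.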
A549 tox: kills or reduces viability of A549 cells in Nrf2 counter-screen. A549 ARE-Fluc cells, CellTiter-Fluor viability, 18-24 h. Potency, µM (series often up to 46 µM), without a hit: at the top dose activity change, negative = cytotoxicity, usual class: inhibitors. 0.16% of 390,000 active; note: potency is the fitted concentration of half-maximal effect
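Cytotoxicity counterscreen: CellTiter-Fluor fluorescence was measured in A549 ARE_Fluc cells after 18-24 h of compound exposure in a concentration series. The subsequent BugLite luminescent read reports ARE-luciferase activity.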
KB-V1 cytotox: KB-V1 MDR subline cytotoxicity; KB-V1 MDR cells viability, CellTiter-Glo, 72 h; Potency, µM (top dose mostly 46.1 µM), hits mostly cytotoxic; 3.4% of 400,000 active; note: potency is the fitted concentration of half-maximal effect; nearly all actives have a fitted effect of over 60% in size
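In this primary screen, KB-V1 cells overexpressing P-gp are incubated with library compounds (lowest to highest concentration) for 72 h at 37 degrees C before a luminescent ATP viability read.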
PI4K2A block: inhibitors of human PI4K2A; 0.13% of 420,000 active; Q9BTU6; purified PI4K2A, ADP-Glo luminescence, 1 h; hits give low values; activity change, negative = inhibition, % at 76.9 µM; in the data active = activity change below about -50%; inconclusive = mostly about -30% to -49%;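 note: -100% = wells without enzyme as full effect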
Target sequence (Q9BTU6 whole entry, looked up): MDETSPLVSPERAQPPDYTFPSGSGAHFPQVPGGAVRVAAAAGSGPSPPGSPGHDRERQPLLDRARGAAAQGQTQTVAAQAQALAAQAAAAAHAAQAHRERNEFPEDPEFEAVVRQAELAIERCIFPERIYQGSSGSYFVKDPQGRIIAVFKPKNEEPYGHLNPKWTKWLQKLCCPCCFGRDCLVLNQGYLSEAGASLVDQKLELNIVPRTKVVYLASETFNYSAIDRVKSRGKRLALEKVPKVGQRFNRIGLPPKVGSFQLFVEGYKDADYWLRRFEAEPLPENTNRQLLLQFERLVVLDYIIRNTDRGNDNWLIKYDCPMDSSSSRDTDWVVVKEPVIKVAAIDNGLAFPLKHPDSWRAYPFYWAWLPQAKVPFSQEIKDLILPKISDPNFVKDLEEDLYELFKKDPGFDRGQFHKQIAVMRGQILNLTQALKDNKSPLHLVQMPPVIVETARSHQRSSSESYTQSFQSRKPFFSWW
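Compounds are screened against recombinant PI4K2A using PI as substrate and ATP, the latter dispensed at 300 microM. Reactions run one hour at ambient temperature before ADP-Glo detection; full inhibition defined by wells lacking enzyme.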
Numbers without * were called inactive; i = inactive; ? = inconclusive; / = no result given; [ ] = another dose, or the depositor's remark. Sampled rows, rich in hits. Any-hit rate of the full collection: about 5.7%. Unless noted, calls come from the whole dose curve; as a rule, active = well fitted curve in the direction sought with a large enough effect; inconclusive = small, poorly fitted or top-dose-only effect, or another doubt; inactive = no such curve, though single readings can be large; an effect the other way counts as inactive or inconclusive. Unless noted, % is set by controls: 0 for no effect and ±100 for the full control effect.

SMILES	KB-3-1 tox	Giardia kill	Nrf2 block	A549 tox	KB-V1 cytotox	PI4K2A block
Cc1cc(Nc2ccc3c(c2)OCCO3)c2cccc(C)c2n1	?	2.2	2.6%	?	23.1µM*	-1.9
O=S(Cc1ccc(Br)cc1)Cc1nnc(SCc2c(Cl)cccc2Cl)n1-c1ccccc1 (configuration not stated)	i	0.5	?	15.6%	0.82µM*	-4.2
CC(C)(C)c1ccc(-c2nnc(SCC(=O)Nc3cccc4ccccc34)n2Cc2ccco2)cc1	/	/	/	/	/	2.5
CCOc1ccc(C(=O)Nc2ccccc2C(=O)OCc2cc(=O)n3nc(C4CC4)sc3n2)cc1	i	/	/	-1.9%	i	-3.5
O=C(CN(CCc1ccccc1)S(=O)(=O)c1ccc(F)cc1)N1CCOCC1	/	/	/	/	/	0.0
Cc1ccc(NC(=O)c2ccc(NC(=O)C3CCCC3)cc2)c(C)c1	/	6.9	1.9%	8.2%	/	/
Cc1sc(NC(=O)COc2ccccc2)c(C#N)c1-c1ccccc1	i	11.9	-14.4%	-0.6%	16.4µM*	0.5
O=C(CCS(=O)(=O)c1ccccc1)Nc1nc(-c2cccs2)cs1	i	24.7	8.3%	0.6%	23.1µM*	-5.3
Cc1ccccc1C(=O)/C(C#N)=N/Nc1c(C)n(C)n(-c2ccccc2)c1=O	i	-7.8	8.2µM*	18.4µM*	0.461µM*	3.6
COc1ccc(-c2ccc(SCC(=O)c3ccc(F)cc3)nn2)cc1OC	i	-3.5	-0.1%	1.5%	?	0.7
COc1ccc(OC)c2c(/C=C/c3c(C)[nH]c4ccccc34)ccnc12	?	/	/	/	20.6µM*	/
Cc1nn(C)c(C)c1NC(=O)COc1ccc(Cl)cc1	i	25.9	?	-3.8%	i	4.7
O=C(COc1ccc2c(-c3ccccc3)cc(=O)oc2c1)Nc1ccc(CCO)cc1	i	4.6	10.3µM*	-8.7%	i	-4.0
O=C(NCC1COCCO1)C1CCN(S(=O)(=O)c2ccc(Br)s2)CC1 (configuration not stated)	/	/	/	/	/	2.9
Cc1cccn2c(=O)c(C=O)c(N3CCN(c4ccc(F)cc4)CC3)nc12	i	5.3	16.4µM*	-9.9%	i	-1.2
CCc1ccc(OCc2ccccc2C(=O)Nc2ccc3nc(C)cc(N)c3c2)cc1	16.4µM*	/	/	/	?	/
O=C(NC(Nc1nc2ccc([N+](=O)[O-])cc2s1)(C(F)(F)F)C(F)(F)F)c1ccccc1Cl	?	0.6	1.84µM*	5.8µM*	i	3.2
COc1ccccc1CC(=O)Nc1cc(OC)c(NC(=O)c2ccccc2)cc1OC	i	0.4	14.6µM*	-17.5%	i	-3.3
O=C(NC1CCCCN(Cc2ccc(Cl)cc2)C1=O)c1cccc(F)c1 (configuration not stated)	/	/	/	/	/	-0.5
Cc1nc(-c2ccccc2)[nH]c(=O)c1Oc1ccc(Cl)cc1Cl	i	-10.6	20.6µM*	-9.0%	?	5.2
O=C(NC(Nc1nc2ccc([N+](=O)[O-])cc2s1)(C(F)(F)F)C(F)(F)F)c1cccnc1	11.6µM*	-0.5	5.8µM*	7.31µM*	?	4.3
Fc1ccc(/C=C2\CCCC3=C2Nc2ncnn2C3c2ccc(F)cc2)cc1 (configuration not stated)	20.6µM*	-2.3	?	?	?	-23.3
O=C1c2ccccc2C(=O)N1c1cccc2ncccc12	/	/	-7.4%	-1.0%	/	/
COc1ccccc1-c1nnc(NC(=O)c2ccc3c(c2)OCO3)s1	5.8µM*	-9.7	2.1%	0.2%	6.51µM*	-0.6
CCc1c(C2CC2)ncn1Cc1cccc(-c2ccccc2)c1	14.6µM*	/	/	/	i	-4.6
SMILES	KB-3-1 tox	Giardia kill	Nrf2 block	A549 tox	KB-V1 cytotox	PI4K2A block
O=C(Cc1ccccc1)NC1CCN(Cc2ccccc2)CC1	i	-9.4	-6.6%	1.0%	i	0.1
O=C(NC1CCN(Cc2ccccc2)CC1)C12CC3CC(CC(C3)C1)C2	i	-0.5	-8.8%	11.5%	25.9µM*	1.5
CN(C)c1ccc(C(=O)NCCc2ccccc2-c2ccccc2CCC(=O)NCc2ccccc2)cc1	/	/	/	/	/	3.9
CCCc1cc(C(=O)O)c2ccccc2n1	i	-2.7	/	6.1%	i	1.2
COC(=O)c1ccc(CC(=O)c2nc3ccccc3s2)cc1	i	-0.5	?	-0.6%	i	-3.9
Cc1ccc(F)cc1NC(=O)COC(=O)c1ccc(S(C)(=O)=O)c([N+](=O)[O-])c1	?	-9.6	12.9%	-2.6%	i	/
Cc1ccc2c(CC(=O)Nc3ccc(S(=O)(=O)N4CCCCC4)cc3)coc2c1	i	/	?	1.5%	i	0.2
Cc1ccc(-n2c(C)cc(/C=C3\SC(=O)NC3=O)c2C)cc1	i	-10.5	?	-19.4%	i	-3.0
CCOC(=O)N1CCN(S(=O)(=O)c2ccc(OCC)cc2)CC1	i	-3.8	-25.3%	-3.6%	16.4µM*	-1.1
O=C(CSc1ccc2nnc(-c3cccc(F)c3)n2n1)NCc1ccco1	i	-8.7	?	-8.3%	16.4µM*	-6.8
Cc1ccc(CN2CCCCC(NC(=O)c3ccc(COc4ccccc4)cc3)C2=O)cc1 (configuration not stated)	/	/	/	/	/	5.5
O=C(NCCCc1ccccc1)[C@H](Cc1ccccc1)NC1(C(=O)NCCc2c[nH]c3ccccc23)CCOCC1	/	/	/	/	/	3.4
CC(C)(C)C1CCc2c(sc(NC(=O)c3ccncc3)c2C(N)=O)C1 (configuration not stated)	i	21.3	8.2%	-13.9%	11.6µM*	7.8
COc1cccc(-c2nc(SCC(=O)NC3CCCC3)c(-c3ccc(F)cc3)[nH]2)c1	i	/	18.4µM*	?	i	-5.8
COc1cccc(C2CC=C(C(=O)O)CN2S(=O)(=O)c2ccc(C)cc2)c1 (configuration not stated)	/	/	/	/	/	-3.0
CCN(CC)S(=O)(=O)c1cccc(NC(=O)C2SC(=Nc3ccc(C)cc3C)C(C(=O)NCC3CCCO3)=C2N)c1 (configuration not stated)	?	-5.4	?	-25.4%	20.6µM*	1.9
CN1CCc2nc(NC(=O)c3cccc(S(=O)(=O)N4CCc5ccccc54)c3)sc2C1	i	8.7	-10.3%	4.7%	i	3.2
N/C(=N\c1nc(CSc2nc3ccccc3s2)cc(=O)[nH]1)Nc1ccc(F)cc1	11.6µM*	-8.9	-11.8%	-5.2%	i	1.0
